Active and inactive are the calls of the source. How the source made its calls: active means hit-call score of the fitted dose curve at least 0.9, where 1 is the maximum; inactive means score below 0.9.

What is called AC50 is the midpoint of the concentration-response curve, whichever way the signal moves.

Chain of Hepatocyte nuclear factor 6 (Homo sapiens) (Q9UBC0 whole entry, looked up): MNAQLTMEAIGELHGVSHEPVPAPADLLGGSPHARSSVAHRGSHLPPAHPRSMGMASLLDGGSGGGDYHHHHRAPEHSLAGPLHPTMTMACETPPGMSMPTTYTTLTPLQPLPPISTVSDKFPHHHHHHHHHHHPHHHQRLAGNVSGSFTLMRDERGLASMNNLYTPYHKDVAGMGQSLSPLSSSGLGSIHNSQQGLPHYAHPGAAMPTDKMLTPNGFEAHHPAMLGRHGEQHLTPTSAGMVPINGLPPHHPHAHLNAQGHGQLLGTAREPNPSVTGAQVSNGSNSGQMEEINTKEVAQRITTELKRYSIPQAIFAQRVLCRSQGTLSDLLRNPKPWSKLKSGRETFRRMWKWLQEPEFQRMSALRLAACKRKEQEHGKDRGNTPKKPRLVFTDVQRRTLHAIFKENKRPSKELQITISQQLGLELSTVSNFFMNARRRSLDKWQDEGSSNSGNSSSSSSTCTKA

This assay concerns the target Hepatocyte nuclear factor 6 (Homo sapiens) (UniProt Q9UBC0). The assay can be described thus: ATG_HNF6_CIS: Attagene CIS-FACTORIAL HepG2 Assay for human Hepatocyte Nuclear Factor 6 (HNF6) (AID 2282952). To be noted: HepG2 Attagene cis-factorial HNF6 reporter transcription; actives raise or lower the signal. How it is done: ATG_CIS is a cell-based, multiplexed-readout assay that uses HepG2, a human liver cell line, with measurements taken at 24 hours after chemical dosing in a 24-well plate.ATG_HNF6_CIS is one of 52 assay component(s) measured or calculated from the ATG_CIS assay. It is designed to make measurements of mRNA induction, a form of inducible reporter, as detected with fluorescence intensity signals by Reverse transcription polymerase chain reaction (RT-PCR) and Capillary electrophoresis technology.Data from the assay component ATG_HNF6_CIS was analyzed into 1 assay endpoint. This assay endpoint, ATG_HNF6_CIS, was analyzed with bidirectional fitting relative to DMSO as the negative control and baseline of activity. Using a type of inducible reporter, measures of mRNA for gain or loss-of-signal activity can be used to understand the reporter gene at the transcription factor-level as they relate to the gene ONECUT1. Furthermore, this assay endpoint can be referred to as a primary readout, because this assay has produced multiple assay endpoints where this one serves a reporter gene function. To generalize the intended target to other relatable targets, this assay endpoint is annotated to the dna binding intended target family, where the subfamily is homeobox protein.
Human liver HepG2 cells are transiently transfected with multiple reporter transcription units (MRTUs) in 6-well plates using FuGene 6 reagent (Roche; 3 ml FuGene/1 mg DNA). The MRTU constructs are regulated by a cis-regulating element (promoter). […] A major difference between the CIS and TRANS system is that in CIS activities of endogenous TFs are measured, whereas the TRANS assay evaluates changes in activities of exogenous, chimeric NR-Gal4 proteins. […] At the end of 24 hour incubation, total RNA was isolated using TriZol reagent (Invitrogen). The isolated RNA is then reverse-transcribed using oligo(dT) primer and Mo-MLV reverse transcriptase (Invitrogen) with DNAse I (Ambion) treatment for 30 min. The one-tenth of the produced cDNA was amplified by PCR using Taq DNA polymerase (Invitrogen) and two reporter sequence-specific primers. The PCR products were fluorescently labeled by primer extension with 6-arboxyfluorescein (6-FAM) 5'-labeled reporter sequence-specific primer (2 min at 95 C, 20 s at 68 C and 10 min at 72 C) and these products were digested with 5U of HpaI (New England Biolabs) for 2h at 37 C. The fragments were purified using Qiaquick PCR columns (Qiagen), analyzed on an ABI 3130xL genetic analyzer (Applied Biosystems) with peak positions identified by using a set of X-rhodamine (ROX)-labeled MapMarker1000 molecular weight standards (BioVentures). The raw capillary electrophoresis data was processed using Attagraph software (Attagene).
For the compound `FC(F)=C(F)C(F)(F)C(F)(F)C(F)(F)C(F)(F)C(F)(F)C(F)(F)F`, the outcome was inactive.

In the case of `Nc1ccn([C@@H]2O[C@H](CO)[C@@H](O)[C@@H]2O)c(=O)n1`, the compound was called inactive.

Consider `CCCCC(CC)C(=O)OCCOCCOCCOC(=O)C(CC)CCCC` (stereo not given), for which the compound was called inactive.

On to `Cn1c(=O)c2[nH]cnc2n(C)c1=O`, for which the result was inactive. The same measure, in the same setting: to `NC(=O)N1c2ccccc2C=Cc2ccccc21` belongs “inactive”. The same measure, in the same setting: the result for `CC(C)C(=O)Nc1ccc([N+](=O)[O-])c(C(F)(F)F)c1` reads “inactive”; that for `FC(F)C(F)(F)COCC1CO1` (stereo not given), “inactive”. Still for that read-out and setting: to `NCC(F)(F)C(F)(F)C(F)(F)C(F)(F)F` belongs “inactive”; to `OCc1ccccc1`, “inactive”. As for `O=C(Cl)C(F)(F)C(F)(F)C(F)(F)C(=O)Cl`, the call was inactive.

In the case of `CCn1nc(C)c2c1C(=O)NCC(c1ccc(O)cc1)=N2`, the call was inactive.

Turning to `Cc1ncc([C@@H](CCCCCCc2ccc3c(n2)NCCC3)CC(=O)O)cn1`, the outcome was inactive. On the same count and under the same terms, to `CC(C)CC(C)O` (stereo not given) belongs “inactive”; to `OCc1c[nH]c2ccccc12`, “inactive”; to `CC1(C)C(=O)N(Cl)C(=O)N1Cl`, “inactive”.

Regarding `CCCCCOC(C)=O`, the result was inactive.

With `OC[C@H]1O[C@@](CO)(O[C@H]2O[C@H](CO)[C@@H](O)[C@H](O)[C@H]2O)[C@@H](O)[C@@H]1O`, the outcome was inactive. Still for that read-out and setting: to `CCCCCCCCCCCCCCCCOS(=O)(=O)O` belongs “inactive”. The same measure, in the same setting: to `c1ccc2c(c1)-c1cccc3c1c-2cc1ccccc13` belongs “inactive”. On the same count and under the same terms, to `OC(Cn1cncn1)(Cn1cncn1)c1ccc(F)cc1F` belongs “inactive”.

In the case of `O=C(O)[C@H](O)[C@@H](O)C(=O)O`, the call was inactive. On the same count and under the same terms, to `c1ccc(C(O[C@@H]2CCCN(CCc3ccc4c(c3)OCO4)C2)c2ccccc2)cc1` belongs “inactive”; to `CCCCOC(=O)c1ccccc1`, “inactive”. Still for that read-out and setting: to `C[C@@H](Oc1ccc(CNC(=O)c2cccnc2Oc2ccc3c(c2)OCO3)c(F)c1)C(=O)O` belongs “inactive”; to `O=C(O)c1cccc(C[C@@H]2COc3ccc(OCc4nc5cc(F)ccc5s4)cc3[C@@H]2O)c1`, “inactive”. The same measure, in the same setting: to `OC(CCl)CCl` belongs “inactive”; to `CCOc1ccc2[nH]cc(C(=O)NCc3ccccc3)c(=O)c2n1`, “inactive”.

For `O=C(N[C@H](CO)[C@H](O)c1ccc([N+](=O)[O-])cc1)C(Cl)Cl`, the compound was classed as inactive. For the compound `CCCCN1C(=O)[C@@H]([C@H](O)C2CCCCC2)NC(=O)C12CCN(Cc1ccc(Oc3ccc(C(=O)O)cc3)cc1)CC2`, the outcome was inactive. Still for that read-out and setting: to `NC(N)=O` belongs “inactive”; to `S=P(N1CC1)(N1CC1)N1CC1`, “inactive”. Still for that read-out and setting: the result for `CC(C)CCCCCCOC(=O)C1CCCCC1C(=O)OCCCCCCC(C)C` (stereo not given) reads “inactive”. Turning to `CCCCCCCCCCCCCCO`, the concentration at half-maximal activity (AC50) was 177 µM (active). `CCCCCCOC(=O)CC(CC(=O)OCCCCCC)(OC(=O)CCC)C(=O)OCCCCCC`: the compound was called inactive. On the same count and under the same terms, to `O=C(O)c1cccc(C(=O)O)c1` belongs “inactive”; to `CCCCCCCC/C=C\CCCCCCCC(=O)OC[C@@H](O)[C@H]1OC[C@H](O)[C@H]1O`, “inactive”; to `c1ccc2ncccc2c1`, “inactive”. For the compound `CC(=O)c1ccccc1`, the compound was called inactive. On the same count and under the same terms, the result for `O=S(=O)(O)CCC(F)(F)C(F)(F)C(F)(F)C(F)(F)C(F)(F)C(F)(F)F` reads “inactive”; that for `COc1cc2c(c(OC)c1OC)-c1ccc(OC)c(=O)cc1[C@@H](NC(C)=O)CC2`, “inactive”.
